Test results: PubChem BioAssay AID504375 (National Center for Advancing Translational Sciences (NCATS), 2011)
About 25 (2%) of roughly 1,600 compounds were called active. Another 7% or so got no clear call; they are omitted. Calls come from the whole dose curve; as a rule, active = well fitted inhibition curve with a large enough effect; inconclusive = small, poorly fitted or top-dose-only effect, or effect the other way; inactive = no such curve, though single readings can be large or run the other way. Shown is part of a subset that was picked to be rich in actives. A call without a number means that no potency is given here.

molecular target: Runt-related transcription factor 1 (Homo sapiens) + Core-binding factor subunit beta (Homo sapiens) (UniProt Q01196+Q13951); experiment: qHTS Assay for Compounds Blocking the Interaction Between CBF-beta and RUNX1 for the Treatment of Acute Myeloid Leukemia: Hit Validation with Orthogonal Assay; settings: CBFbeta-RUNX1 binding orthogonal assay, biochemical; series mostly up to 41 µM
Sequence (Q01196 whole entry, looked up): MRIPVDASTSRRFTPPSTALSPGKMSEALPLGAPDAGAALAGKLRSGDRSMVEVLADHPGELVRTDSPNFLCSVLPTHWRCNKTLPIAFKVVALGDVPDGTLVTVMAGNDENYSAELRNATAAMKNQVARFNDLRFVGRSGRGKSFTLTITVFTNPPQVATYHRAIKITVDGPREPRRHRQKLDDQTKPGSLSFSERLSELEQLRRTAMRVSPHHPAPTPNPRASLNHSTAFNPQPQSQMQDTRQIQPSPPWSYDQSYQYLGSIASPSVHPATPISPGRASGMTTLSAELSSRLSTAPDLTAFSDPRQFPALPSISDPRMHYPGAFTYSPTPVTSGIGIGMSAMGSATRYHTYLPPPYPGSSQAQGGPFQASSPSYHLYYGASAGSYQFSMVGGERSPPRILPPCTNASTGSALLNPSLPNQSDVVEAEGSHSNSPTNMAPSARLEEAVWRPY
Sequence (Q13951 whole entry, looked up): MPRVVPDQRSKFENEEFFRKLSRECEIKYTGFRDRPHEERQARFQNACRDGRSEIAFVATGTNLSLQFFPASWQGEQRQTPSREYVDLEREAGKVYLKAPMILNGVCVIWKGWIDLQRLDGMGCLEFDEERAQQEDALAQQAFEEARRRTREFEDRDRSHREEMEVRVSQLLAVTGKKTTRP
From the text: NIH Chemical Genomics Center [NCGC]
NIH Molecular Libraries Probe Production centers Network [MLPCN]
Assay Submitter (PI): Paul Liu
Core Binding Factor (CBF) abnormalities are associated with 20-25% of all acute myeloid leukemias (AML), of which 5-10% are further sub classified as acute myelomonocytic leukemia with eosinophilia, also known as M4Eo in the FAB classification scheme. This subtype of leukemia is usually associated with chromosome 16 inversion (p13:q22). Chromosome 16 inversion results in formation of the fusion oncogene CBFB-MYH11, which encodes the fusion protein CBF-beta-SMMHC.
It has been hypothesized that the interference of CBF-beta and RUNX1 binding could have therapeutic implications for patients with CBF mediated leukemias. We developed a CBF-beta and RUNX1 binding assay in AlphaScreenTM format and optimized it for high throughput screening to search for inhibitors. The goal of this project is to screen MLPCN's compound collection (MLSMR) for identifying the inhibitors of the interaction between CBF-beta and RUNX1 proteins as research probes. If these probes work well in the animal models, the ultimate goal of this project is to development a new drug treatment for this disease.
This assay can not be used to assess how apparent inhibitors interfere with protein binding, and whether inhibitors specifically bind to either protein. Disruption of this protein-protein interaction, through any mechanism, is the intended target activity.
The present data set was run to confirm the activity of hits from the primary screen using an orthogonal assay technology for measuring protein-protein interaction disruption.
A TR-FRET (time resolved fluorescence resonance energy transfer) assay was performed using the same assay buffer, protein concentrations and incubation times as described previously in the AlphaScreen assay, except that terbium (Tb+) labeled anti-his-antibody and XL665 linked streptavidin were used to capture the binding signal. The Tb+ labeled anti-his-antibody captures His(6)-CBF and XL665 linked streptavidin binds to biotin-RUNX1. The binding of RUNX1 to CBFbrings Tb+ and XL665 to proximity resulting in a TR-FRET signal. Briefly, in a white 384-well plate, 10 µl/well of mixture of biotin-RUNX1 and His(6)-CBFwere incubated with 10 µl/well buffer (positive control) or 10 µl/well compounds (negative control) for 20 min followed by an addition of 10 µl/well of Tb+ labeled anti-his(6)-antibody and XL665 linked streptavidin. After 90 min of incubation in the dark, the assay plate was measured in the Envision plate reader using TR-FRET detection mode. For the 1536-well plate format, 3 µl/well mixture of biotin-RUNX1 and His(6)-CBF (30 nM per protein) was incubated with 23 nl/well compound (dissolved in 100% DMSO) or the equivalent DMSO concentration (positive control) for 30 min followed by the addition of 1 µl/well of 0.44 ng Tb+ labeled anti-his(6)-antibody and 5 nM streptavodin-XL665. After 90 min of incubation, the assay plate was measured in the Envision plate reader.
The TR-FRET assay for detecting interaction between HIV-I Tat and […] was similarly performed with the recombinant full-length HIV-I Tat CLADE B and HIV-I Tat Biotin conjugated proteins supplied by Diatheva (Fano, Italy). Briefly, the His-CBF and Biotin-RUNX1 complex at a working concentration of 83.3 nM per protein were pre-incubated in assay buffer for 10 minutes on ice. Then HIV-I Tat or unlabeled CBF were added to reach final concentrations (Supplementary Figure 4b) and incubated for 5 minutes. Finally anti-His antibody and streptavidin-XL665 at a final concentration of 2.2 ng and 5 nM, respectively, were added to the plate, which was incubated for 1 hr prior to reading on the PerkinElmer Envision plate reader.
Keywords: MLSMR, MLPCN, NIH Roadmap, qHTS, NCGC, Core binding factor, CBF, CBF-beta, Acute myeloid leukemia
Potency is the fitted concentration of half-maximal effect.

Compound	Potency
CC1CN=C(Nc2ccc(F)c(Cl)c2)S1 (stereo not given)	inactive
Cn1c(O)c(/C=N/N2CCOCC2)c(=O)[nH]c1=S	inactive
NC(Cc1cc(O)c(O)cc1O)C(=O)O (stereo not given)	10000 nM (active)
CCC(=Nc1cccc(C(F)(F)F)c1)c1c(O)n(C)c(=O)n(C)c1=O	inactive
O=c1[nH]c(=S)n(-c2ccccc2)c(O)c1C=NCc1ccccn1	inactive
CN(N=O)c1ccc(O)c(O)c1	2510 nM (active)
CCC(=NCc1cccnc1)c1c(O)n(-c2ccccc2C)c(=O)[nH]c1=O	inactive
CN(N=O)c1cc(O)ccc1O	inactive
CCCCc1ccc(C(=O)O)nc1	inactive
Cc1onc(-c2c(Cl)cccc2Cl)c1C(=O)Nc1ccc2c(C(F)(F)F)cc(=O)oc2c1	inactive
CC(C)[C@@]1(NC(=O)[C@H]2CC3c4cccc5[nH]cc(c45)C[C@H]3N(C)C2)O[C@@]2(O)C3CCCN3C(=O)[C@@H](Cc3ccccc3)N2C1=O (stereo not given in full)	inactive
O=C(O)CN1C(=O)CN=C(c2ccccn2)c2cc(Cl)ccc21	inactive
Cc1cc(OC(=O)N(C)C)nc2c1c(C)nn2C	inactive
O=C(O)CCCCC1SCC2NC(=O)NC21 (stereo not given)	20 nM (active)
COC1C(OC(=O)c2ccc(C)[nH]2)C(O)C(Oc2ccc3c(O)c(NC(=O)c4ccc(O)c(CC=C(C)C)c4)c(=O)oc3c2Cl)OC1(C)C (stereo not given)	inactive
